# Experimental data published in PubChem BioAssay.
# The source made the active and inactive calls.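 The calls were made as follows, unless noted: active = visual image review flags a hit and inhibition of aggregation exceeds 20%; inconclusive = visual hit but inhibition at or below 20%; inactive = no hit on visual image review.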
# Assays:
# [1] = inhibitors of TNFa-induced NFkB p65 translocation, primary screen, imaging, HUVEC, MLSMR starter and 10KST1 sets (AID 438;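 active = inhibition above 20% together with a positive visual image hit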;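 also: compound added about 3h40 before a 20 min TNFalpha stimulation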;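 as to inhibition: signal is the nuclear over cytoplasmic p65 intensity ratio per well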); details: HUVEC TNFa-induced p65 nuclear translocation; cell count: measured here: nuclei count (cytotoxicity indicator), at 2.08 µM; inhibition: at 2 µM, stronger effect = higher value, 0% TNFa-plus-vehicle, 100% no-TNFa wells
# [2] = reduction of polyQ htt aggregates in cells – imaging, exon1htt(103Q)mCFP cells, high-content imaging, primary screen (AID 483); details: exon1htt(103Q)mCFP cell line, aggregate imaging, at 2 µM; inhibition of aggregation: stronger effect = higher value; nuclei count: measured here: cell count, toxicity;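 also: compound exposure lasted 3 days before fixation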;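 as to nuclei count: percent of the per-plate median nuclei count of sample wells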
# [3] = endothelial E-selectin expression blockers – imaging, HUVEC, immunofluorescence, MLSMR starter and 10KST1 sets, primary screen (AID 487;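 active = visually confirmed hit in the image check and inhibition above 20%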;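 as to inhibition: signal is fraction of cell area covered by stained E-selectin grains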;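 as to nuclei count: 100% = median nuclei count of all wells on the same plate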); details: HUVEC TNFalpha-induced E-selectin immunofluorescence imaging, at 2 µM; inhibition: stronger effect = higher value; nuclei count: measured here: cell number, toxicity
# [4] = molecular target: Voltage-gated potassium channel subunit beta-2 (Rattus norvegicus) (UniProt P62483); test: inhibitors of rat Kvbeta2 reductase activity – biochemical, NADPH fluorescence, primary screen (AID 622;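 active = fluorescence slope higher than the sample average by over 3 SD, cut at about -0.22 in these data, passing the limit was not always enough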;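 also: slope of raw intensity against log time taken from 70 to 1610 s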); details: recombinant KvBeta, 4-cyanobenzaldehyde reduction, at 10 µM, stronger effect = higher value
# Chain of Voltage-gated potassium channel subunit beta-2 (Rattus norvegicus) (P62483 whole entry, looked up): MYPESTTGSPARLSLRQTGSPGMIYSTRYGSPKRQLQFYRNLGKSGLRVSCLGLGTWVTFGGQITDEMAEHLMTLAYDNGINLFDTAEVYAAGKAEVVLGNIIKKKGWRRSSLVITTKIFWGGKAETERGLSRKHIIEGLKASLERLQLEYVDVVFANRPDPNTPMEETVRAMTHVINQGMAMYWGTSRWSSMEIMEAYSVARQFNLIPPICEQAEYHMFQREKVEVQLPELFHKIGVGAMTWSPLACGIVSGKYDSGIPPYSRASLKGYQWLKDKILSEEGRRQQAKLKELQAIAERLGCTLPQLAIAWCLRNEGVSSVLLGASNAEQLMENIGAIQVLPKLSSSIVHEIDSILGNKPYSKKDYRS
# [5] = molecular target: Voltage-gated potassium channel subunit beta-2 (Rattus norvegicus) (UniProt P62483); test: enhancers of rat Kvbeta2 NADPH turnover – biochemical, NADPH fluorescence, primary screen (AID 623;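 active = NADPH fluorescence slope more negative than the mean of all samples by about 3 SD, 99.7% confidence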;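 also: fluorescence intensity change per second fitted from 20 to 320 s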); details: Recombinant KvBeta, NADPH fluorescence decrease slope, 10 min; at 10 µM; stronger effect = lower value
# [6] = molecular target: Alpha-2C adrenergic receptor (Homo sapiens) (UniProt P18825); test: compounds altering alpha2C-coupled GIRK flux – cell-based, HEK293 alpha2C/GIRK1/2, thallium flux, primary screen (AID 624;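 active = fluorescence slope after compound addition differing from the mean of all screened samples at 99.7% confidence, in either direction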;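 also: slope of fluorescence ratio to pre-addition baseline per second over 15 to 24 s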); details: thallium flux BTC fluorescence, at 10 µM, actives lie on both sides
# Chain of Alpha-2C adrenergic receptor (Homo sapiens) (P18825 whole entry, looked up): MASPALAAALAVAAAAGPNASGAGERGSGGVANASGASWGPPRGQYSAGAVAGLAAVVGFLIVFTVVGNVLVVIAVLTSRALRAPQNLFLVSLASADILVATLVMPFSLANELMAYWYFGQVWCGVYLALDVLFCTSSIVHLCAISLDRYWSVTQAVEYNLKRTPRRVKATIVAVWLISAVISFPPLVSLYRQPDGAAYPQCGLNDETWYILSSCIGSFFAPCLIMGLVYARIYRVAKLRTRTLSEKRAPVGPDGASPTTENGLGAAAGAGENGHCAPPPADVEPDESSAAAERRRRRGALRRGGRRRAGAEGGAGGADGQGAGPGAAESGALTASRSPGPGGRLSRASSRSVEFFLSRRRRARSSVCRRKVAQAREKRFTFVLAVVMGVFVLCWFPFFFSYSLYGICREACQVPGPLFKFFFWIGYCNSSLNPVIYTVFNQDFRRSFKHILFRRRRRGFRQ
# [7] = blockers of RIG-like receptor reporter activation – cell-based, Sendai virus stimulus, luciferase, 10K MLSCN set, TLR/RLR signaling modifier project, primary screen (AID 602276;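 active = inhibition at or above 50% at 10 µM; inactive = inhibition below 50%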;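 also: firefly luciferase from ISG56 promoter only with Renilla not read in this screen; 0% = Sendai virus plus DMSO and 100% = medium plus DMSO without virus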); details: HEK293 RL24 IRF3 luciferase reporter, at 10 µM, stronger effect = higher value
# [8] = TLR3 IRF3 reporter activation blockers – cell-based, poly I:C stimulus, luciferase, 10K MLSCN set, primary screen (AID 602277;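 active = inhibition of the reporter signal at or above 50%; inactive = inhibition below 50%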); details: HEK293-TLR3 RL24 IRF3 luciferase reporter, at 10 µM, stronger effect = higher value
SMILES,cell count [1],inhibition [1],inhibition of aggregation [2],nuclei count [2],inhibition [3],nuclei count [3],fluorescence slope [4],NADPH fluorescence slope [5],slope [6],inhibition [7],inhibition [8]
CCCNC(=O)NC1C(NC(=O)NCCC)N(C)C(=O)N1C (stereo not drawn),551,-0.3% (inactive),-4.3% (inactive),98.1%,-60.1% (inactive),116%,-0.461 (inactive),2.5e-05 (inactive),0.00546 (inactive),-0.304% (inactive),16.2% (inactive)
Cc1cc(O)c(-c2cc(C(=O)Nc3ccc(S(=O)(=O)N4CCOCC4)cc3)[nH]n2)cc1C,499,5.8% (inactive),-6.9% (inactive),100%,-62.7% (inactive),153%,-0.584 (inactive),-1.4e-05 (inactive),0.00629 (inactive),-12.1% (inactive),-24.7% (inactive)
CCCCOc1ccc(N(CC(=O)NC2CCCC2)C(=O)CCC(=O)Nc2ccccn2)cc1,582,-1.5% (inactive),-1.9% (inactive),94%,-7.6% (inactive),101%,-0.416 (inactive),1.8e-06 (inactive),0.00642 (inactive),15.8% (inactive),28.8% (inactive)
Cc1ccccc1N1C(N)=NC(N)=NC1(C)C,635,-9.8% (inactive),0.5% (inactive),103%,-6.8% (inactive),110%,-0.584 (inactive),-1.3e-05 (inactive),0.00605 (inactive),4.23% (inactive),5.9% (inactive)
S=c1[nH]nc(Cc2ccccc2)n1-c1ccccc1,664,-5.5% (inactive),-9.4% (inactive),111%,14.9% (inactive),106%,-0.367 (inactive),-3.9e-05 (inactive),0.00525 (inactive),9.34% (inactive),20.2% (inactive)
COc1ccc(S(=O)(=O)N(CC(=O)N2CCN(c3ccccc3OC)CC2)c2ccccc2)cc1,291,5.2% (inactive),-12.6% (inactive),104%,20% (inactive),111%,-0.474 (inactive),-4.9e-05 (inactive),0.00648 (inactive),8.76% (inactive),13.4% (inactive)
CCCCNC(=O)CSc1nc2ccc(N3CCOCC3)cc2c(=O)n1CCc1ccccc1,533,-0.8% (inactive),28.7% (active),48.9%,-18.8% (inactive),110%,-0.565 (inactive),-1.2e-05 (inactive),0.00671 (inactive),2.7% (inactive),10.3% (inactive)
Cn1c(=O)c(=O)n(C)c2cc(S(=O)(=O)CCC(=O)N3CCOCC3)ccc21,773,0.9% (inactive),22.5% (inactive),93%,-79.8% (inactive),113%,-0.569 (inactive),-1.9e-06 (inactive),0.00791 (inactive),8.53% (inactive),5.94% (inactive)
O=C(NC1CCCC1)C1CCCN(S(=O)(=O)c2cccc3cccnc23)C1 (stereo not drawn),617,6.6% (inactive),3.4% (inactive),107%,-68.3% (inactive),132%,-0.594 (inactive),-3.8e-05 (inactive),0.00653 (inactive),-0.271% (inactive),28.5% (inactive)
CCCCc1noc2c1/C(=N\O)CC(c1ccccc1)C2 (stereo not drawn),365,2% (inactive),11.5% (inactive),106%,-65.5% (inactive),94.1%,-0.446 (inactive),-5.9e-05 (inactive),0.0073 (inactive),-46.5% (inactive),-152% (inactive)
Cc1cc(=O)n(C)c(=O)n1CCCCCN1CCCC1,655,2.2% (inactive),-3.3% (inactive),106%,-52% (inactive),102%,-0.51 (inactive),-1.1e-05 (inactive),0.00473 (inactive),19.1% (inactive),25.3% (inactive)
CC(C)Oc1ccc(N2CC(C(=O)Nc3ccccc3F)CC2=O)cc1 (stereo not drawn),804,3.6% (inactive),-2% (inactive),103%,-110% (inactive),128%,-0.438 (inactive),6.3e-06 (inactive),0.00384 (inactive),4.3% (inactive),37.6% (inactive)
COCCCn1nnnc1SCC(=O)Nc1nc(C)c(C)s1,435,-5.5% (inactive),14.2% (inactive),58.2%,-133% (inactive),104%,-0.499 (inactive),-5.5e-05 (inactive),0.00473 (inactive),2.9% (inactive),9.02% (inactive)
